Screening data as filed in PubChem BioAssay.
Compounds with a hit are over-represented: about 9.2% of the library has one in this group of screens.
FLuc counter: counter-screen for miR-21 project: firefly luciferase inhibitors or activators. purified FLuc, Km substrates, luminescence inhibition. P08659. 360,000 tested, 6.9% active. Potency, µM (series often up to 57.5 µM), for the others: at the highest dose activity change, negative = inhibition, usual class: inhibitors. AID 588342;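 note: plate controls were vehicle for no effect and reference inhibitor for full effect; nearly all actives have a fitted effect of over 55% in size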
Target sequence (P08659 whole entry, looked up): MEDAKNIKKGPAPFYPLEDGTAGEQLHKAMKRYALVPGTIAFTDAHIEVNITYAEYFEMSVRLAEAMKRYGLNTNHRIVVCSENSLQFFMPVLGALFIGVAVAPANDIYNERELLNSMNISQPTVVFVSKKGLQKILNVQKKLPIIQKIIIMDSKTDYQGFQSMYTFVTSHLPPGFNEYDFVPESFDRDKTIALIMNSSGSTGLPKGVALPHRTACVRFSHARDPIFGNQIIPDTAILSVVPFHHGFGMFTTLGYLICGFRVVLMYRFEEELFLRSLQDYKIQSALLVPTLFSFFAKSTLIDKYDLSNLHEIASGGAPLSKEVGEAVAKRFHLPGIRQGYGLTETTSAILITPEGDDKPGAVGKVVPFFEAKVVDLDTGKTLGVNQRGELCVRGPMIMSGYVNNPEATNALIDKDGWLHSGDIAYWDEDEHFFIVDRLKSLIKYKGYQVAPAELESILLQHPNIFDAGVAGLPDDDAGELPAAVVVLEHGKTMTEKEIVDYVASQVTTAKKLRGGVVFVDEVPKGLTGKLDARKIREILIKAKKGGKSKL
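Purified P. pyralis luciferase (10nM final) with 10uM D-luciferin and 10uM ATP (Km levels) in 50mM Tris acetate pH 7.5, 10mM Mg acetate, 0.01% Tween-20, 0.05% BSA; qHTS 6-point titration, ~60 µM downward; luminescence read.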
NPC1 prom act: activators of NPC1 promoter. Huh7 NPC1 promoter luciferase reporter, 24 h. Potency, µM (highest dose often 9.22 µM), for the others: at the highest dose activation, actives largely listed as activators. 320,000 tested, 2.4% active. AID 485313; note: % of control where 0% means no effect; nearly all actives have a fitted effect of over 60% in size
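Stable NPC1-promoter luciferase Huh7 line; cpd (DMSO) 24 h, 37 °C, 5% CO2; Amplite luciferase reagent 10 min RT; luminescence readout. qHTS format.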
ELG1 genotox: induces genotoxicity in HEK293T cells with luciferase-tagged ELG1; HEK293T ELG1-luciferase reporter, luminescence, 16 h; Potency, µM (series often up to 46 µM), inactives show top-dose activity change, positive = activation, hits mostly activators; 330,000 tested, 1.3% active; AID 504466; note: % of control where 0% means no effect; nearly all actives have a fitted effect of over 60% in size
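After overnight (16 hr) compound treatment at 37 °C, ELG1-luciferase HEK293T cells were lysed with ONE-Glo; luminescence quantified 30 min later at room temperature.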
ELG1 DNA repair: ELG1-dependent DNA repair inhibition. Potency, µM (top dose mostly 46.1 µM), without a hit: top-dose activity change, negative = inhibition, actives largely listed as inhibitors. HEK293T ELG1-luciferase reporter, luminescence, 16 h; DNA damage induced by 5-fluorouridine. AID 504467. 330,000 tested, 2.3% active; note: % is set by controls: 0 for no effect and ±100 for the full control effect; nearly all actives have a fitted effect of over 55% in size
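HEK293T cells expressing luciferase-tagged ELG1 (2,000/well) received 5-Fluorouridine plus compound or DMSO for 16 hr at 37 °C. Luciferase was read by ONE-Glo luminescence after 30 min at room temperature.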
SMN2 splice up: increases expression of the SMN2 splice variant; HEK293 SMN2-luciferase splicing reporter, luminescence, 30-36 h; Potency, µM (highest dose often 46.1 µM), for the others: at the highest dose activity change, positive = activation, actives largely listed as activators; 210,000 tested, 2.8% active; AID 1458; note: % of control where 0% means no effect; nearly all actives have a fitted effect of over 55% in size
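qHTS luciferase splicing reporter: luminescence rises when SMN2 exon 7 is included in transfected HEK293 cells. Compound exposure lasted 30-36 h at 37C, with 4.5 mM final sodium butyrate as control, followed by a ONE-Glo read.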
Rab9 promoter act: activates the Rab9 promoter | Huh7 Rab9 promoter-luciferase reporter, luminescence, 24 h | Potency, µM (titrated, usually from 9.22 µM), inactives show at the highest dose activation, negative = inhibition, hits mostly activators | 320,000 tested, 2.8% active | AID 485297; note: % of control where 0% means no effect; nearly all actives have a fitted effect of over 60% in size
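Measured in stably transfected Huh7 cells bearing a Rab9 promoter–luciferase construct: 24 h compound treatment at 37 °C, followed by luminescence detection.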
* = called active by the depositor; ? = inconclusive; / = no result shown; [ ] = another dose, or the depositor's remark. Calls come from the whole dose curve; as a rule, active = well fitted curve in the direction sought with a large enough effect; inconclusive = small, poorly fitted or top-dose-only effect, or another doubt; inactive = no such curve, though single readings can be large; an effect the other way counts as inactive or inconclusive. Potency is the fitted concentration of half-maximal effect.

SMILES | FLuc counter | NPC1 prom act | ELG1 genotox | ELG1 DNA repair | SMN2 splice up | Rab9 promoter act
Cc1ccc(-n2cc(-c3ccccc3)c3c(N4CCCCC4)ncnc32)cc1 | -2% | / | / | / | / | /
C/C(=N\OC(=O)c1ccccc1F)c1nccs1 | 1.3µM* | 4% | 1% | 2% | -14% | 3%
Cc1ccc(C(=O)N2CC(C)SC2=Nc2cccc(S(=O)(=O)N(C)C)c2)cc1 (stereo not drawn) | -7% | -5% | -5% | -17% | -7% | -5%
C/C(=N\Nc1cccc2cccnc12)c1ccc(C)cc1 | 2.7µM* | ? | ? | ? | 16µM* | ?
O=c1c2oc3ccccc3c2n(Cc2cccc(F)c2)c(=O)n1Cc1ccc2c(c1)OCO2 | 5% | / | / | / | / | /
Cc1ccc(/C=N/c2sc3c(c2C(N)=O)CCCC3)o1 | 11µM* | ? | 12% | ? | ? | 4µM*
CCCCn1c(N)c(N(CC)C(=O)C2=NN(c3ccccc3)C(=O)CC2)c(=O)[nH]c1=O | 2% | -4% | 5% | 19% | / | -5%
COC(=O)c1ccc(C(NC(=O)OCc2ccccc2)/C(F)=C/[C@@H](C)C(=O)NCCO)cc1 (stereo partly drawn) | / | / | / | / | 1% | /
O=C(Nc1ccc([N+](=O)[O-])cn1)c1cccnc1 | -3% | 0% | 2% | -1% | / | -6%
CN(C)c1ccc(C2Nc3cccc4cccc(c34)N2)cc1 | 17µM* | ? | ? | ? | / | ?
CCOc1ccccc1NC(=O)c1cc(-c2cc(OC)c(OC)c(OC)c2)nc2ccccc12 | 0% | -2% | -9% | ? | / | 9%
O=C(NCC1CCCO1)c1ccccc1-c1nc(-c2ccc(F)cc2)no1 (stereo not drawn) | ? | 1% | -5% | ? | -42% | -1%
CN(C)c1ccc(NC(=O)C(=O)NCCOc2ccccc2)cc1 | -2% | 1% | -3% | 22% | 9% | 15%
CCCNC(=O)C(=O)Nc1ccc(N(C)C)cc1 | 13µM* | ? | ? | ? | 11µM* | 3.2µM*
O=C(NNC(=S)NC1CCCCC1)c1ccc2c(c1)OCO2 | ? | ? | 5% | ? | 5.6µM* | 1µM*
CCOc1cccc2cc(-c3nc4ccc(C(=O)O)cc4[nH]3)c(=O)oc12 | 0.38µM* | ? | / | / | / | ?
CC1CCN(c2ccc(-c3cccc(NS(=O)(=O)c4ccc(Cl)s4)c3)nn2)CC1 | 0.85µM* | / | / | / | / | /
CC1(C)Cc2ccccc2-c2nnc(-c3ccccc3)n21 | -16% | -3% | -7% | -7% | -15% | 0%
C=CCNC(=O)C1CCN(c2nc(C)cc(-c3ccccc3)n2)CC1 | 19µM* | 3.5µM* | ? | ? | 8.9µM* | 3.5µM*
Cc1cccc(OCc2cc(-c3ccccc3)no2)c1C | 12µM* | ? | ? | ? | / | ?
O=C(CSc1nncs1)Nc1ccc(S(=O)(=O)N2CCCC2)cc1 | -4% | -1% | -3% | -18% | 3% | 13%
COc1ccc(/C=N\NC(=O)c2ccc(F)cc2)cc1COc1cc(F)ccc1[N+](=O)[O-] | 2% | -18% | -13% | 21µM* | / | -10%
O=C(CN1CCN(c2cccc(Cl)c2)CC1)NC1CCCc2ccccc21 (stereo not drawn) | 3% | 0% | -5% | -24% | / | -11%
COC(=O)c1ccc(COC(=O)c2ccccc2OC)cc1 | 19µM* | 12% | 1% | ? | 10% | 25%
O=C(Cc1ccc2c(c1)OCO2)NN=Cc1ccc([N+](=O)[O-])o1 | / | / | -7% | 16µM* | / | /
SMILES | FLuc counter | NPC1 prom act | ELG1 genotox | ELG1 DNA repair | SMN2 splice up | Rab9 promoter act
COc1ccccc1N1CCN(C(=O)c2cc3c(s2)CCC3)CC1 | -3% | 1% | -2% | -16% | -15% | 0%
Cc1ccc(C)c(N2CCN(C(=O)c3cc4c(=O)n(Cc5cccs5)ccc4nc3C)CC2)c1 | -2% | / | / | / | / | /
O=C(NCc1ccccn1)Nc1cccc(Cl)c1Cl | ? | 22% | ? | ? | / | ?
O=C(CCl)Nc1ccc(N2CCCCCC2)cc1 | ? | -13% | -8% | 18% | -80% | 8%
COc1ccc(-c2cc(COc3ccccc3)on2)cc1 | 11µM* | ? | ? | ? | ? | 4µM*
COc1cccc(NC(=O)c2ccn(C)n2)c1 | ? | ? | ? | ? | 14µM* | 2.8µM*
NC(=S)N/N=C/c1c(O)c(Br)cc2oc3c(c12)CCCC3 | -1% | -2% | 0% | 21µM* | / | -6%
COc1cc2nc(SCC(=O)c3ccc(Br)cc3)n3nc(C)nc3c2cc1OC | -2% | -4% | -1% | 4.1µM* | -6% | -6%
COc1ccc(C(=O)Nc2cccc(C(=O)N3CCCCC3)c2)cc1 | 15µM* | 14% | 2% | 7% | / | 11%
Cc1nc2ccc(NC(=O)Cc3ccccc3F)cc2s1 | 6.7µM* | 2.8µM* | 8.2µM* | ? | 11µM* | ?
Cc1cc(/C=C2\C(=O)NN(c3ccccc3)C2=O)c(C)n1-c1ccccc1O | 1.3µM* | 2.8µM* | ? | ? | / | 2.8µM*
CC(=O)N(C)c1ccc(N=NC2C(=O)N(C(N)=S)N=C2C)cc1 (stereo not drawn) | 3µM* | 0.5µM* | ? | ? | / | -52%
CCOC(=O)c1nc(N/N=C/c2ccccc2)sc1Br | 7.6µM* | 21% | 2% | 24% | / | 20%
Cc1cccc(C)c1OCC(=O)Nc1ccc(NC(=O)c2ccco2)cc1 | -5% | -5% | -6% | -21% | / | -4%
CC1=C(C)C(O)N(Cc2ccccc2)C1=O (stereo not drawn) | 3% | -3% | 4% | 9% | / | 1%
Cc1ccc2[nH]c(=O)c(CN(C(=O)c3cccc([N+](=O)[O-])c3)C(C)C)cc2c1 | -1% | -1% | -4% | 0% | / | 0%
COc1ccc(-c2csc3nc(C)nc(N4CCN(C(C)=O)CC4)c23)cc1OC | -14% | -3% | 2% | 5% | 23% | -10%
CNC(=S)/N=C/NOCc1c(Cl)cccc1Cl | -18% | -6% | -3% | ? | -13% | 0%
CCc1nc(-c2cc(S(=O)(=O)N3CCN(c4ccc(F)cc4)CC3)ccc2OC)no1 | -16% | / | / | / | / | /
Cc1cc(NC(=O)c2c(F)cccc2Cl)no1 | -13% | 4% | -2% | ? | 21% | -1%
COc1cc(C)c(S(=O)(=O)Nc2ccccc2F)cc1C | 3% | -1% | -6% | -1% | 2.2µM* | -2%
